# Screens from PubChem BioAssay.
# Hits are enriched below; roughly 2% of the tested compounds scored in any of these assays.
# Rango-impB inh – inhibitors of Rango-importin beta complex formation | Q14974 | Rango CFP/YFP FRET sensor + importin beta, 45 min | Potency, µM (titrated, usually from 92.2 µM), for inactives: at the top dose inhibition of complex formation | actives 0.031% (n = 340,000) | AID 540263; calls by dose curve;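 further: 0% = DMSO wells and 100% = buffer wells lacking importin beta; nearly all actives have a fitted effect of over 15% in size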
# Target sequence (Q14974 whole entry, looked up): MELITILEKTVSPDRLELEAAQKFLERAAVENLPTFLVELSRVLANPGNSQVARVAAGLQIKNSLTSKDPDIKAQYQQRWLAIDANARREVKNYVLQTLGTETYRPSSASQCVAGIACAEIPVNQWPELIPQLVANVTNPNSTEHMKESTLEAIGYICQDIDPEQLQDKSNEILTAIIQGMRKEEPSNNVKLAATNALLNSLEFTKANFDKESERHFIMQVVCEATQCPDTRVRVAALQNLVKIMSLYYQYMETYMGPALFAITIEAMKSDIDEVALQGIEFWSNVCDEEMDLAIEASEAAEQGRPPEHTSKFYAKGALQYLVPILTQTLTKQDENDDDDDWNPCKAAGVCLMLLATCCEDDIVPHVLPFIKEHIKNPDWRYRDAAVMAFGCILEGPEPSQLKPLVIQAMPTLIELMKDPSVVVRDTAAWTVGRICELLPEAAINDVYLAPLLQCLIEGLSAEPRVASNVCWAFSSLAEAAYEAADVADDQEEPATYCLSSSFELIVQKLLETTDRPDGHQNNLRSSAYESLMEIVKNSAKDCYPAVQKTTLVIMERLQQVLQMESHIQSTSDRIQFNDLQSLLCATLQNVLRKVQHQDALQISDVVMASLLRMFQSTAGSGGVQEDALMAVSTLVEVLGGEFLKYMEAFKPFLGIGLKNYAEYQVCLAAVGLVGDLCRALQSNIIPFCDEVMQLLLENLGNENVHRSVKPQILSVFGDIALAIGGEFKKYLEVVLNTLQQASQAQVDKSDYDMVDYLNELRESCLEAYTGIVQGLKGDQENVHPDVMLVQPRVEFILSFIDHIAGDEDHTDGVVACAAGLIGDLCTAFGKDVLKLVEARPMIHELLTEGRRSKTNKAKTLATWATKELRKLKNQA
#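 Inhibition scored from the CFP 486 nm/YFP 530 nm FRET ratio 45 min after adding 0.125 microM importin beta to 50 nM Rango biosensor preincubated 5 min with compound (room temperature, PBS with DTT, Tween-20, BSA). No-importin wells as positive control.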
# S-ASM inh – inhibitors of human secretory acid sphingomyelinase | P17405 | placental ASM, HMU-PC fluorogenic substrate, 60 min | Potency, µM (titrated, usually from 57.5 µM), for the others: at the highest dose activity change, negative = inhibition, most hits filed as inhibitors | actives 0.006% (n = 340,000) | AID 504937
#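 HMU-PC0 cleavage (9 uM final) by human placental ASM, 60 min at 37 °C following 10 min compound exposure at RT; stopped at pH 10, fluorescence Ex 386/Em 447 nm.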
# Abeta rescue – restores growth of yeast expressing A-beta42 peptide. Potency, µM (doses to about 46.1 µM), most hits filed as activators. yeast expressing A-beta42, growth rescue, OD600, 48 h; response scale: 0% DMSO, 100% iron-clioquinol control. actives 0.063% (n = 410,000); further: nearly all actives have a fitted effect of over 55% in size
#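 Yeast growth medium received pinned compounds, then yeast cells expressing toxic A-beta were added; plates incubated at 30 C for 48 hr. Growth read as absorbance at 600 nm, normalized to DMSO and equimolar FeCl3 plus clioquinol controls.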
# aSyn rescue – alpha-synuclein toxicity inhibition in yeast; actives 0.14% (n = 370,000); Yeast expressing alpha-synuclein, growth rescue, BacTiter-Glo, 24 h; Potency, µM (top dose mostly 46.1 µM), for inactives: at the top dose growth rescue (activation), usual class: activators; AID 652106; further: % of control where 0% means no effect; nearly all actives have a fitted effect of over 65% in size
#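 Readout is rescue of growth in alpha-synuclein-expressing yeast, so inhibitors of toxicity appear as activators. Growth after 24 hr at 30 deg C in galactose medium is quantified by luminescence.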
# TDP43 rescue – TDP-43 toxicity inhibition in yeast | TDP-43 expressing yeast growth rescue, BacTiter-Glo, 24 h | Potency, µM (series often up to 46.1 µM), inactives show at the top dose growth rescue (activation), usual class: activators | actives 1.8% (n = 410,000) | AID 652104; further: % of control where 0% means no effect; nearly all actives have a fitted effect of over 50% in size
#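 Growth rescue of TDP-43-toxic yeast measured as ATP luminescence (BacTiter-Glo). Cells grown to mid-log in raffinose, induced in galactose at OD600=0.02, exposed to compound 24 hr at 30 deg C.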
# Rango dissoc inh – inhibition of RanGTP-driven Rango-importin beta dissociation. O95149+P62826. Biochemical FRET Rango-importin beta, RanGTP-induced dissociation. Potency, µM (top dose mostly 46.1 µM), for inactives: at the top dose activity change, negative = inhibition. actives 0.071% (n = 340,000). AID 540253; calls by dose curve; further: % of control where 0% means no effect; nearly all actives have a fitted effect of over 45% in size
#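 Rango/importin beta premix (0.1/0.25 uM final), PBS + 1 mM DTT + 0.02% Tween-20 + 0.1% BSA; cpd 5 min RT; FRET pre-read; + RanGTP-RCC1 (0.6 uM Ran, 2 mM GTP, 0.2 uM RCC1); 45 min RT; FRET post-read, ex 430, em 486/530 nm.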
# An asterisk follows results filed as active; i = inactive; u = inconclusive; x = no result given; [ ] = another dose, or the depositor's remark. Unless noted, the call rests on the fitted dose curve; in most records, active means well fitted curve in the direction sought with a large enough effect; inconclusive means small, poorly fitted or top-dose-only effect, or another doubt; inactive means no such curve, though single readings can be large; an effect the other way counts as inactive or inconclusive. Potency means the concentration at half of the fitted maximal effect.
SMILES,Rango-impB inh,S-ASM inh,Abeta rescue,aSyn rescue,TDP43 rescue,Rango dissoc inh
O=C1C2C3C=CC(C3)C2C(=O)N1CN(Cc1ccccc1)CN1C(=O)C2C3C=CC(C3)C2C1=O (stereo not given),6%,4%,i,6%,5.6µM*,-2%
Cc1ccc(NC(=O)c2ccc(C)c(S(=O)(=O)N3CCCCCC3)c2)cc1,x,x,i,0%,18µM*,x
Nc1c(C(=O)Nc2ccccc2Br)sc2nc(-c3cccs3)ccc12,x,x,i,x,23%,x
Clc1ccccc1-c1nc(-c2ccccc2)n[nH]1,0%,-2%,i,-2%,13µM*,11%
CCOC(=O)C1=C(C)Nc2nc(SCC)nn2C1c1ccc(OC)cc1 (stereo not given),0%,-1%,i,4%,7%,5%
NC(=O)c1ccc(Br)c(S(=O)(=O)N2CCCCC2)c1,-1%,0%,i,1%,-5%,-4%
Cc1cccc(CSc2nnc(-c3ccco3)o2)c1,-3%,0%,i,-12%,18µM*,-1%
CCOC(=O)C1=CCN(S(=O)(=O)c2ccccc2)C1c1ccc(Cl)cc1 (stereo not given),x,x,i,28%,35µM*,x
Cc1ccc(-n2ncc3c(NCc4ccco4)ncnc32)cc1C,5%,11%,i,0%,9%,8%
COc1cc2nc(N3CCOCC3)nc(NC3CCN(C)CC3)c2cc1OC,x,x,x,1%,x,x
O=S1(=O)C=C(Sc2nnc(-c3ccccc3)o2)c2ccccc21,u,0%,i,-13%,8.9µM*,10%
CC(C)(O)c1[nH]c2ccc(C(F)(F)F)cc2c1C(C)(C)O,3%,-10%,u,4%,14µM*,2%
Cc1cc(C)cc(NS(=O)(=O)c2c(C)nc3scc(C)n3c2=O)c1,x,x,i,x,u,x
Cc1c(O)nc(SCC(=O)Nc2ccc(Cl)cc2Cl)n(-c2ccc(F)cc2)c1=O,x,x,i,x,9%,x
CCOc1ccccc1C(=O)Nc1nc2c(s1)CC(C)CC2 (stereo not given),x,x,i,x,u,x
COc1ccc(-n2cc(C(=O)c3ccccc3O)cn2)cc1,1%,10%,i,-5%,13µM*,0%
O=C(NC(=S)NCc1ccncc1)c1ccccc1,4%,-2%,i,-9%,7%,17%
O=C(c1ccccc1Cc1ccccc1)N1CCN(S(=O)(=O)c2ccccc2Br)CC1,-1%,-2%,i,u,13µM*,19%
COc1ccc([C@H]2CC(=O)C=C(c3cccc(Cl)c3O)C2)cc1OC,u,-7%,i,5%,18µM*,u
Cc1ccc(CSc2nc3c([nH]c4ccccc43)c(=O)n2C)cc1,x,x,i,x,1%,x
CC(C)c1ccc(/C=C/C2=NNC(=O)CC2)cc1,9%,-4%,i,0%,11µM*,2%
Oc1ccccc1-c1cc(-c2cccc(F)c2)n[nH]1,2%,-10%,i,2%,3.2µM*,8%
O=C(NCCN1C(=O)S/C(=C\c2cccc(Cl)c2Cl)C1=O)C1=COCCO1,1%,-2%,i,2%,4µM*,-11%
O=C(Nc1cc(C(F)(F)F)ccc1-n1cncn1)c1ccc([N+](=O)[O-])o1,-4%,0%,i,-8%,14µM*,-15%
Cc1nc(CNS(=O)(=O)c2ccc3ccccc3c2)cs1,1%,2%,i,-4%,14µM*,-1%
SMILES,Rango-impB inh,S-ASM inh,Abeta rescue,aSyn rescue,TDP43 rescue,Rango dissoc inh
COc1ccc([N+](=O)[O-])cc1NC(=O)C(C)OC(=O)/C=C/c1ccco1 (stereo not given),4%,-4%,i,-10%,25µM*,-6%
Cc1ccccc1C(=O)Nc1cccc(C(=O)OCc2cc(=O)n3nc(C4CC4)sc3n2)c1,x,x,i,x,3%,x
Brc1ccc(-c2nc(-c3ccncc3)no2)o1,6%,-1%,i,3%,13µM*,1%
COc1cccc(CN2C(=O)c3ccccc3Sc3ccc(C(=O)NCCc4ccc(Cl)cc4)cc32)c1,x,x,i,1%,19%,x
Cc1cc(C)n(-c2nc3ccccc3nc2Nc2cc(Cl)ccc2C)n1,x,x,i,x,25%,x
CCOC(=O)c1ccc(NC(=O)C2CCCN(c3cnccn3)C2)cc1 (stereo not given),-4%,30%,i,u,20µM*,-1%
COc1ccc(NC(=O)CN(C)C(=O)c2cc3c(s2)CCC3)cc1,-4%,2%,i,1%,8%,-1%
Cc1ccc2c(c1)c1c(c(=O)n(-c3ccccc3)c(=O)n1CC(=O)N1CCCC1)n2C,x,x,i,x,7%,x
CCc1c(C)sc(NC(=S)Nc2cccnc2)c1C(=O)OC,2%,-7%,i,-3%,25µM*,-2%
O=C(COc1ccc(Cl)cc1)Nc1nnc(-c2ccc3c(c2)CCCC3)o1,-1%,-1%,i,29%,u,18%
CCOc1cccc2cc(-c3nnc(Nc4ccc(F)c(Cl)c4)s3)c(=O)oc12,x,x,i,x,0%[9.22 µM],x
CCC12CN3CC(C)(CN(C1)C3c1c[nH]c3ccc(OC)cc13)C2=O (stereo not given),x,x,i,x,17%,x
N#Cc1ccc(CSc2nc3c(c(=O)[nH]2)CCCC3)cc1,x,x,i,x,15%,x
Cc1ccc(S(=O)(=O)c2nc(-c3cccs3)oc2SC(C)C)cc1,x,x,i,x,8%,x
CC(C)Oc1ccc(F)cc1-c1cc(C(=O)Nc2ccccc2)[nH]n1,x,x,i,2%,0%,x
COc1ccc(CN2C(=O)C(CC(=O)NC3CCCCC3)CC(C(=O)N(C)C)=C2C)cc1 (stereo not given),x,x,i,3.5µM*,-4%,x
CCc1cccc(C)c1NC(=O)Cn1cc2c(n1)CCCCC2,x,x,i,x,11%[9.22 µM],x
Cc1ccc(NC(=O)c2nc[nH]c2C(=O)N[C@@H](C)c2ccccc2)cc1,-1%,-15%,u,8%,u,-5%
Cc1c(NC(=O)C(C)OC(=O)/C=C/c2ccccc2)c(=O)n(-c2ccccc2)n1C (stereo not given),-1%,0%,i,-6%,20%,0%
CC(=O)N1CCOc2cc(S(=O)(=O)Nc3c(C)cccc3C(C)C)c(Cl)cc21,x,x,i,x,u,x
COc1ccc(Cl)cc1NC(=O)CN(C)CC(=O)Nc1ccc(C)cc1Br,1%,-4%,i,3%,18µM*,1%
O=S(=O)(Nc1ccc(C(O)(C(F)(F)F)C(F)(F)F)cc1)c1cccc2ccccc12,x,x,i,-16%,35µM*,x
CCc1nc(SC)ncc1C(=O)NCc1cccc(Br)c1,x,x,i,x,17%,x
C/C(=N\Nc1ccc(C(=O)O)cc1)c1ccc(Br)cc1,u,-7%,i,-1%,10µM*,14%
